ClpP mod: qHTS Assay for Activators of ClpP; AID 651965, 2013; purified B. subtilis ClpP, FRET peptide cleavage, 20 min; 1.9% of 340,000 active; Potency, µM (top dose mostly 57.5 µM), for inactives: top-dose activity change, negative = active; ATP-dependent Clp protease proteolytic subunit (Bacillus subtilis (strain 168)), P80244; active = well fitted falling curve with a large enough effect; inconclusive = small, poorly fitted or top-dose-only effect; inactive = no such curve, though single readings can be large or run the other way; note: the source files actives as falling curves though it sought activators and does not explain the sign; nearly all actives have a fitted effect of over 65% in size
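Purified B. subtilis ClpP, 10 microg/mL final in Tris/HCl pH8 with KCl, BSA, glycerol and Tween-20, cleaved an Abz/nitrotyrosine-quenched decapeptide. Fluorescence (ex 320, em 430) was read at 0 and 20 min at room temperature. Delta was normalized to 5.8 microM ADEP and DMSO/no-enzyme controls.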
TDP1 inh: TDP1 (human) enzyme inhibition. Potency, µM (highest dose often 130 µM), for inactives: at the highest dose activity change, negative = inhibition, actives largely listed as inhibitors. recombinant TDP1, AlphaScreen DNA substrate cleavage. 0.28% of 350,000 active. Q9NUW8; note: % is set by controls: 0 for no effect and ±100 for the full control effect; nearly all actives have a fitted effect of over 40% in size
Target sequence (Q9NUW8 whole entry, looked up): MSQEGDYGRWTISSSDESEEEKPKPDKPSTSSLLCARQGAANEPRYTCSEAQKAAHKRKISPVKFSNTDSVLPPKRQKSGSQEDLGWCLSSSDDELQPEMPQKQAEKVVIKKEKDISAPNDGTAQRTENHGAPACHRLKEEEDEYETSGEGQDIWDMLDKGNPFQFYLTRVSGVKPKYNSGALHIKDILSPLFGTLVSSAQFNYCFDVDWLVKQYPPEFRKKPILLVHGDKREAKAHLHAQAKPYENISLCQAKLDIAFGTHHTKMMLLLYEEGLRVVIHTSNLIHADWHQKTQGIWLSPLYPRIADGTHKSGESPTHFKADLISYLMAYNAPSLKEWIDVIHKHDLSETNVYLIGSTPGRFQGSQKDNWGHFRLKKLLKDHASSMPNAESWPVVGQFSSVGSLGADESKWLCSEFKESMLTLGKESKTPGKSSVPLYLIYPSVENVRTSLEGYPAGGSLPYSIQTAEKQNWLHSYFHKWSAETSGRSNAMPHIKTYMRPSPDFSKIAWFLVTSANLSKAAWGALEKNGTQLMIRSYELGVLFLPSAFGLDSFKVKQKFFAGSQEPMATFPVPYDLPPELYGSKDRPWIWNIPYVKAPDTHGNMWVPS
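E. coli-derived human Tdp1, 1 nM final. Cpd preinc 15 min RT; substrate 15 nM final, 5 min RT; AS bead mix 10 ug/ml final, 10 min RT. Signal loss = tyrosine-FITC cleavage. No-enzyme wells = max signal.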
DT40 TDP1 no CPT: qHTS for Inhibitors of human tyrosyl-DNA phosphodiesterase 1 (TDP1): qHTS in cells in absence of CPT | DT40 Tdp1-/- hTDP1 cells, no CPT, ATP luminescence, 48 h | Potency, µM (titrated, usually from 46.2 µM), without a hit: at the highest dose activity change, negative = growth inhibition, most hits filed as inhibitors | 15% of 420,000 active | AID 686978, 2013; note: % is set by controls: 0 for no effect and ±100 for the full control effect; nearly all actives have a fitted effect of over 55% in size
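Compound effects on proliferation are scored in DT40 Tdp1-/-;hTDP1 cells in the absence of CPT. ATP levels (CellTiter-Glo luminescence) are recorded after a ≥48 hr, 37 °C incubation.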
DT40 TDP1 CPT: growth inhibition of DT40 Tdp1-/-;hTDP1 cells with camptothecin (screen for TDP1 inhibitors); chicken DT40 Tdp1-/-;hTDP1 cells + 20 nM CPT, ATP luminescence, 48 h; Potency, µM (top dose mostly 46.2 µM), without a hit: at the top dose activity change, negative = growth inhibition, actives largely listed as inhibitors; 12% of 420,000 active; AID 686979; note: % is set by controls: 0 for no effect and ±100 for the full control effect; nearly all actives have a fitted effect of over 55% in size
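Chicken DT40 Tdp1-/- cells complemented with human TDP1, 400 cells/well, exposed to compounds plus 20 nM camptothecin for at least 48 h at 37 C; viability read as ATP content by CellTiter-Glo luminescence.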
Numbers without * were called inactive; ? = inconclusive; nt = not tested or not shown; [ ] = dose if it differs, or a comment. A selection: hits, their analogues and other compounds. The true share with any hit is near 17%. Unless noted, calls come from the whole dose curve; as a rule, active = well fitted curve in the direction sought with a large enough effect; inconclusive = small, poorly fitted or top-dose-only effect, or another doubt; inactive = no such curve, though single readings can be large; an effect the other way counts as inactive or inconclusive. Potency is the fitted concentration of half-maximal effect.

SMILES	ClpP mod	TDP1 inh	DT40 TDP1 no CPT	DT40 TDP1 CPT
COc1cc(CN(C(=O)c2ccc(C)cc2)c2ccccn2)cc(OC)c1OC	0%	-2%	21µM*	18µM*
Cc1ccccc1NC(=O)CC1NCCNC1=O (stereo not drawn)	0%	5%	-1%	5%
CCCC(=O)N1CCOCC1c1cc(C(=O)Nc2ccccc2)no1 (stereo not drawn)	-1%	nt	-26%	-3%
CCCOc1ccc(C(C)(O)CN2CCOCC2)cc1 (stereo not drawn)	-7%	7%	-21%	-2%
COc1ccc(OCC(=O)Nc2nc3c(s2)CCCC3)cc1	3%	9%	?	?
O=C(Cc1ccccc1)Nc1cccc([N+](=O)[O-])c1	3%	3%	14%	5%
CCNC(=O)COC(=O)/C=C/c1cccc([N+](=O)[O-])c1	nt	-5%	-14%	2%
Cc1ccc(C(=O)Nc2cccc(NC(=O)CN3CCCCC3)c2)cc1	-1%	nt	?	?
Cc1cccc(-c2ncc(CN3CCN(CC(C)C)C(CCO)C3)cn2)c1 (stereo not drawn)	-1%	5%	-6%	-18%
COc1ccc(Cc2nnc(SCC(=O)c3ccc4c(c3)NC(=O)CO4)o2)cc1	1%	-4%	-1%	0%
Cc1c(C(=O)N2CCCc3ccccc32)oc2ccc(S(=O)(=O)N3CCOCC3)cc12	0%	2%	11µM*	14µM*
CCOC(=O)COc1ccc(F)cc1C(=O)c1ccn2nc(-c3ccc(Cl)cc3)cc2n1	-8%	-1%	0%	3%
CC(C)(C)c1nnc(NC(=O)COc2ccc3c(c2)OCO3)s1	-4%	-1%	-17%	-8%
CCCOc1ccc(C(=O)Nc2cc3c(cc2N2CCCCC2)n(C)c(=O)n3C)cc1	-2%	5%	-5%	-4%
NC(=O)CC(NC(=O)Cc1ccc(Br)cc1)c1ccc(NCc2ccc(F)c(F)c2)c([N+](=O)[O-])c1 (stereo not drawn)	1%	5%	?	16µM*
COc1ccc(N(C)S(=O)(=O)c2cccc(C(=O)Nc3nc4ccccc4[nH]3)c2)cc1	28µM*	9%	?	23µM*
COc1ccc(CCNC(=O)CCc2c(C)nc3nc(C)nn3c2C)cc1OC	-2%	5%	17%	7%
CCOC(=O)c1c(C2COc3ccccc3O2)csc1NC(=O)c1ccccc1 (stereo not drawn)	14µM*	2%	-29%	-24%
CCCOc1ccc(S(=O)(=O)Nc2ccccn2)c2ccccc12	-2%	nt	-11%	2%
Cc1ccc(S(=O)(=O)N(C)CCN(C)S(=O)(=O)c2ccc(C)cc2)cc1	nt	nt	23µM*	?
COc1ccc(C(=O)N(Cc2ccccc2)Cc2ccc(OC)c(COc3ccc(NC(C)=O)cc3)c2)cc1	-2%	0%	22µM*	?
CCOc1ccc(CCNC(=O)COC(=O)c2sccc2C)cc1OCC	1%	5%	13µM*	?
CN(C)c1ccc(/C=C2\C=Cc3ccccc32)cc1N	0%	nt	?	?
CCOc1ccc(CCNC(=O)c2ccc3c(c2)N(Cc2ccc(F)cc2)CCS3)cc1	4%	6%	15µM*	?
CCN(CC)CC(O)COCCC12CC3CC(CC(C3)C1)C2 (stereo not drawn)	1%	2%	?	?
SMILES	ClpP mod	TDP1 inh	DT40 TDP1 no CPT	DT40 TDP1 CPT
CCOC(=O)[C@H]1[C@H]2COc3ccc(Br)cc3[C@@H]2N2C(=O)CN(Cc3ccc(Cl)cc3)C(=O)[C@@]12C	-1%	2%	?	18µM*
COc1ccc(CCNC(=O)Nc2nc(C(N)Cc3ccccc3)cs2)cc1OC (stereo not drawn)	-1%	nt	21µM*	?
O=C(CCS(=O)(=O)c1nc(-c2cccs2)cc(C(F)(F)F)n1)Nc1ccc(F)c(Cl)c1	22µM*	6%	9.2µM*	4.6µM*
O=C(CSc1ncc(-c2ccccc2)[nH]1)Nc1ccc(Cl)cc1	0%	10%	?	21µM*
O=C(NCCc1ccccc1F)C1CCCN1S(=O)(=O)c1ccc2ccccc2c1 (stereo not drawn)	-1%	-5%	?	?
COCCNc1ncnc2c1ncn2[C@H]1CN(Cc2cc(OC)c(OC)c(OC)c2)C[C@@H](CO)O1	-5%	nt	-5%	-9%
O=C(CNc1ccc(C(F)(F)F)cc1)Nc1cccc(S(=O)(=O)N2CCCCC2)c1	-3%	nt	16µM*	?
Cc1ccn2c(=O)c(C(=O)NCCc3ccc(S(N)(=O)=O)cc3)c(O)nc2c1	4%	0%	-13%	-11%
Cc1ccc(-c2nnc(SCC(=O)N/N=C/c3ccccc3C(=O)O)n2-c2ccccc2)cc1	nt	3%	nt	nt
Cc1ccc(C)c(NC(=O)CN(C)C(=O)c2ccc3[nH]c4c(c3c2)CC(C)CC4)c1 (stereo not drawn)	-5%	9%	?	?
O=C(N/N=C/c1ccc([N+](=O)[O-])o1)c1ccc2c(c1)OCO2	0%	5%[56.1 µM]	5.8µM*	2.3µM*
COc1cccc(C=NNC(=O)C(C)SC(C)C(=O)NN=Cc2cccc(OC)c2)c1 (stereo not drawn)	nt	nt	?	-2%
CCOc1ccc(OCC)c(NC(=O)c2nnn(CC(=O)Nc3cc(Cl)ccc3OC)c2N)c1	4%	2%	-19%	-15%
C[C@@H](C(=O)Nc1ccc2ccccc2c1)[C@@H]1C[C@@]1(C)[C@@H](NC(=O)OCc1ccccc1)c1ccccc1	-12%	4%	16µM*	?
CC(C)(C)OC(=O)C[C@@H]1C/C=C\C[C@@H](CC(=O)N(CCO)Cc2ccccc2)C(=O)NC[C@@H](c2ccccc2)OC1=O	?	2%	?	21µM*
CCCC1C(=O)Nc2ccccc2N1C(=O)c1cccc(C)c1 (stereo not drawn)	-3%	nt	-11%	-26%
COc1ccccc1-c1cc(C(=O)NCc2ccccc2)c2c(-c3ccc(C)cc3)[nH]nc2n1	?	-2%	?	23µM*
Cc1ccc(S(=O)(=O)N2CCCCC2)cc1NC(=O)c1cccs1	-3%	1%	-10%	26µM*
C#CCN(C[C@@H]1[C@@H](OC(=O)NCC2CCCCC2)[C@@H](OC(=O)NCC2CCCCC2)CN(C(=O)OC(C)C)N1C(=O)OC(C)C)S(=O)(=O)c1ccc(C)cc1	-2%	nt	7.3µM*	9.2µM*
COc1ccccc1CCc1nnc(CCC(=O)NC(C)Cc2cccs2)o1 (stereo not drawn)	nt	-2%	4%	-7%
COc1ccc(NC(=O)Cc2csc(NC(=O)Nc3ccccc3OC)n2)c(OC)c1	-2%	nt	13µM*	?
Cn1c(=O)c2c(nc(SCCN3CCOCC3)n2C)n(C)c1=O	2%	nt	?	2%
CC(=O)Nc1cccc(OCC(O)Cn2cnc3ccccc32)c1 (stereo not drawn)	1%	1%	-4%	-15%
COc1ccc(C)cc1N1CC(C(=O)Nc2ccccc2N2CCCCC2)CC1=O (stereo not drawn)	1%	0%	21µM*	?
O=C1CCN(CCc2ccccc2)CCN1[C@H](CSc1ccccc1)c1ccccc1	0%	nt	11µM*	11µM*
